In the supplement of paper PMC12282887:
± gives the standard deviation of the averaged measurements.

What was measured:
Experiment in all cases: promoter activity interaction Z-score (Lux/OD deviation from empty-vector control); higher = stronger promoter induction by the compound
[1] = system: E. coli BW25113 acrABp lux reporter
How it was run: (§1)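 E. coli BW25113 luxCDABE reporter strains grew at 37°C in 40 µl LB Lennox in 384-well plates, with OD600 and luminescence read every 30 min for 12 h. After integration over 0–8 h for wild type or 1–9 h for deletion strains, wells under 10% of the median growth value were removed. Each score is the Z-transformed residual of growth-normalised luminescence fitted against a control.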

[2] = system: E. coli BW25113 micFp lux reporter
How it was run: as §1

[3] = system: E. coli BW25113 ompFp lux reporter
How it was run: as §1

[4] = system: E. coli BW25113 robp lux reporter
How it was run: as §1

[5] = system: E. coli BW25113 soxSp lux reporter
How it was run: as §1

[6] = system: E. coli BW25113 tolCp lux reporter
How it was run: as §1

[7] = 0.26 µg/ml, genetic background: wild type
[8] = 0.26 µg/ml, genetic background: ΔmarA
[9] = 0.26 µg/ml, genetic background: Δrob
[10] = 0.26 µg/ml, genetic background: ΔsoxS
[11] = 0.52 µg/ml, genetic background: wild type
[12] = 0.52 µg/ml, genetic background: ΔmarA
[13] = 0.52 µg/ml, genetic background: Δrob
[14] = 0.52 µg/ml, genetic background: ΔsoxS
[15] = 1 µg/ml, genetic background: wild type
[16] = 1 µg/ml, genetic background: ΔmarA
[17] = 1 µg/ml, genetic background: Δrob
[18] = 1 µg/ml, genetic background: ΔsoxS
[19] = 2.1 µg/ml, genetic background: wild type
[20] = 2.1 µg/ml, genetic background: ΔmarA
[21] = 2.1 µg/ml, genetic background: Δrob
[22] = 2.1 µg/ml, genetic background: ΔsoxS

SMILES: CCC[C@@H]1C[C@@H](C(=O)N[C@@H]([C@H]2O[C@H](SC)[C@H](O)[C@@H](O)[C@H]2O)[C@H](C)Cl)N(C)C1 [Clindamycin]
- promoter activity interaction Z-score [1, 7]: 0.462 ± 0.13
- promoter activity interaction Z-score [1, 8]: 0.688 ± 0.64
- promoter activity interaction Z-score [1, 9]: 0.443 ± 0.12
- promoter activity interaction Z-score [1, 10]: 0.20427 ± 5.4e-05
- promoter activity interaction Z-score [1, 11]: 0.0439 ± 0.28
- promoter activity interaction Z-score [1, 12]: 0.0236 ± 0.74
- promoter activity interaction Z-score [1, 13]: 0.389 ± 0.16
- promoter activity interaction Z-score [1, 14]: 0.296 ± 0.26
- promoter activity interaction Z-score [1, 15]: 0.0522 ± 0.49
- promoter activity interaction Z-score [1, 16]: -0.845 ± 0.54
- promoter activity interaction Z-score [1, 17]: 0.554 ± 0.027
- promoter activity interaction Z-score [1, 18]: 0.424 ± 0.19
- promoter activity interaction Z-score [1, 19]: 0.541 ± 0.29
- promoter activity interaction Z-score [1, 20]: -1.07 ± 0.54
- promoter activity interaction Z-score [1, 21]: 0.386 ± 0.14
- promoter activity interaction Z-score [1, 22]: 0.958 ± 1.2
- promoter activity interaction Z-score [2, 7]: 0.509 ± 0.54
- promoter activity interaction Z-score [2, 8]: 0.0727 ± 0.038
- promoter activity interaction Z-score [2, 9]: -0.112 ± 0.21
- promoter activity interaction Z-score [2, 10]: -0.295 ± 0.22
- promoter activity interaction Z-score [2, 11]: -0.308 ± 0.46
- promoter activity interaction Z-score [2, 12]: -0.109 ± 0.1
- promoter activity interaction Z-score [2, 13]: 0.00775 ± 0.06
- promoter activity interaction Z-score [2, 14]: -0.12048 ± 8.2e-05
- promoter activity interaction Z-score [2, 15]: -0.107 ± 0.47
- promoter activity interaction Z-score [2, 16]: -0.106 ± 0.01
- promoter activity interaction Z-score [2, 17]: -0.0738 ± 0.2
- promoter activity interaction Z-score [2, 18]: 0.189 ± 0.27
- promoter activity interaction Z-score [2, 19]: 0.291 ± 0.71
- promoter activity interaction Z-score [2, 20]: -0.2694 ± 0.0025
- promoter activity interaction Z-score [2, 21]: 0.0565 ± 0.17
- promoter activity interaction Z-score [2, 22]: 0.457 ± 0.16
- promoter activity interaction Z-score [3, 7]: 0.86 ± 0.48
- promoter activity interaction Z-score [3, 8]: 0.602 ± 0.034
- promoter activity interaction Z-score [3, 9]: 0.184 ± 0.088
- promoter activity interaction Z-score [3, 10]: -0.129 ± 0.28
- promoter activity interaction Z-score [3, 11]: 0.0844 ± 0.74
- promoter activity interaction Z-score [3, 12]: 0.364 ± 0.24
- promoter activity interaction Z-score [3, 13]: 0.973 ± 0.091
- promoter activity interaction Z-score [3, 14]: 0.0417 ± 0.17
- promoter activity interaction Z-score [3, 15]: 0.629 ± 1
- promoter activity interaction Z-score [3, 16]: 0.255 ± 0.36
- promoter activity interaction Z-score [3, 17]: 0.164 ± 0.52
- promoter activity interaction Z-score [3, 18]: 0.389 ± 0.074
- promoter activity interaction Z-score [3, 19]: 1.41 ± 0.49
- promoter activity interaction Z-score [3, 20]: 0.484 ± 0.28
- promoter activity interaction Z-score [3, 21]: 0.877 ± 0.67
- promoter activity interaction Z-score [3, 22]: 1.71 ± 1.1
- promoter activity interaction Z-score [4, 7]: 0.81 ± 0.04
- promoter activity interaction Z-score [4, 8]: 0.716 ± 0.3
- promoter activity interaction Z-score [4, 9]: 0.204 ± 0.64
- promoter activity interaction Z-score [4, 10]: 0.581 ± 0.019
- promoter activity interaction Z-score [4, 11]: 0.0509 ± 0.11
- promoter activity interaction Z-score [4, 12]: 0.27 ± 0.26
- promoter activity interaction Z-score [4, 13]: -0.0366 ± 0.51
- promoter activity interaction Z-score [4, 14]: 0.513 ± 0.74
- promoter activity interaction Z-score [4, 15]: 0.553 ± 1.1
- promoter activity interaction Z-score [4, 16]: 0.0526 ± 0.64
- promoter activity interaction Z-score [4, 17]: 0.0577 ± 0.99
- promoter activity interaction Z-score [4, 18]: 0.531 ± 0.43
- promoter activity interaction Z-score [4, 19]: -0.23 ± 0.084
- promoter activity interaction Z-score [4, 20]: -0.785 ± 0.17
- promoter activity interaction Z-score [4, 21]: -0.582 ± 0.73
- promoter activity interaction Z-score [4, 22]: -0.589 ± 0.59
- promoter activity interaction Z-score [5, 7]: 0.148 ± 0.1
- promoter activity interaction Z-score [5, 8]: 0.331 ± 0.014
- promoter activity interaction Z-score [5, 9]: 0.202 ± 0.053
- promoter activity interaction Z-score [5, 10]: 0.316 ± 0.0083
- promoter activity interaction Z-score [5, 11]: -0.237 ± 0.079
- promoter activity interaction Z-score [5, 12]: 0.237 ± 0.021
- promoter activity interaction Z-score [5, 13]: 0.217 ± 0.043
- promoter activity interaction Z-score [5, 14]: 0.23 ± 0.076
- promoter activity interaction Z-score [5, 15]: 0.0391 ± 0.054
- promoter activity interaction Z-score [5, 16]: 0.244 ± 0.1
- promoter activity interaction Z-score [5, 17]: 0.0504 ± 0.034
- promoter activity interaction Z-score [5, 18]: 0.138 ± 0.2
- promoter activity interaction Z-score [5, 19]: -0.0707 ± 0.029
- promoter activity interaction Z-score [5, 20]: 0.0916 ± 0.17
- promoter activity interaction Z-score [5, 21]: 0.0849 ± 0.32
- promoter activity interaction Z-score [5, 22]: 0.0804 ± 0.017
- promoter activity interaction Z-score [6, 7]: -0.169 ± 0.35
- promoter activity interaction Z-score [6, 8]: 0.807 ± 0.31
- promoter activity interaction Z-score [6, 9]: 0.395 ± 0.66
- promoter activity interaction Z-score [6, 10]: -0.505 ± 0.044
- promoter activity interaction Z-score [6, 11]: 0.223 ± 1
- promoter activity interaction Z-score [6, 12]: 0.212 ± 1.3
- promoter activity interaction Z-score [6, 13]: 0.229 ± 0.18
- promoter activity interaction Z-score [6, 14]: 0.282 ± 0.71
- promoter activity interaction Z-score [6, 15]: -0.594 ± 0.74
- promoter activity interaction Z-score [6, 16]: 0.0618 ± 0.085
- promoter activity interaction Z-score [6, 17]: -0.255 ± 0.54
- promoter activity interaction Z-score [6, 18]: 0.674 ± 0.27
- promoter activity interaction Z-score [6, 19]: -0.385 ± 0.39
- promoter activity interaction Z-score [6, 20]: -0.307 ± 0.67
- promoter activity interaction Z-score [6, 21]: 0.0932 ± 0.95
- promoter activity interaction Z-score [6, 22]: 0.0435 ± 0.33
